This passage reports growth results from PubChem BioAssay (NCI).

Compounds without any hit were thinned out: in the full panel of roughly 83,000, 20% have a hit.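 How to read the values: 0–100, growth inhibition (40 = 60% inhibited); 0, no net growth; -100 to 0, cell death (-40 = 40% of starting cells died; -100 = all dead).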 Active and inactive are the calls of the source. Rule for the calls: active = growth percent below 10; inactive = the rest.

The test concerns NCI/ADR-RES ovarian. Briefly: NCI-60 one-dose screen, 48 h (100 = growth as untreated, 0 = no growth, -100 = all killed). The note with it: 10 µM unless noted.
As for `COC(=O)[C@]12CC[C@@H](C)[C@H](C)[C@@H]1C1=CC[C@@H]3[C@@]4(C)C(C=O)=C[C@@](C)(COC(=O)c5ccco5)[C@@H]4C(=O)C[C@@]3(C)[C@]1(C)CC2`, the growth is 28.4% (inactive).

Take `COc1cccc(C(=O)NCCNc2cc(-c3cn(-c4ccccc4)nc3-c3cccc(OC)c3)ccn2)c1`: the growth is 47.2% (inactive).

In the case of `O=C(O)C1CCC(=O)N1C(=O)OCc1ccccc1` (stereo unspecified), the growth is 98.4% (inactive).

Take `Cc1cc(NCc2cc(Nc3ccnc4cc(Cl)ccc34)ccc2F)nc(N2CCCC2)n1`: the growth was 12.7% (inactive).

Take `COC(=O)[C@]12CC[C@@H](C)[C@H](C)[C@@H]1C1=CC[C@@H]3[C@@]4(C)C(C=O)=C[C@@](C)(COC(=O)c5ccco5)C4=CC[C@@]3(C)[C@]1(C)CC2`: the growth was 23.7% (inactive).

Turning to `CC(CCc1ccc(Cl)c(Cl)c1)NCc1ccc(C(C)(C)C)cc1` (stereo unspecified), the growth is 86.3% (inactive).

On to `Cc1ccc2nc3ccccc3c(NCc3ccccc3)c2c1`, for which the growth is 29.8% (inactive).

On to `COc1cc(-c2nc(N3CCN(C)CC3)c3ccccc3n2)cc(OC)c1OC`, for which the growth was 10.3% (inactive).

As to `CCn1c(C)nc2cc(C(N)=O)ccc21`, the growth is 97% (inactive).

As for `CN(C)CC1C(=O)O[C@H]2[C@H]1CC/C(COC(=O)c1cc3ccccc3[nH]1)=C\CC[C@@]1(C)O[C@@H]21` (stereo partly specified), the growth is -30.8% (active).

`CN1CCN(CCCOc2ccc3nc(Nc4ccc(F)c(F)c4)ccc3c2)CC1`: the growth was 70.6% (inactive).

As for `COc1cccc(-c2nn(-c3ccccc3)cc2-c2ccnc(NCCCNC(=O)c3cccc(C(F)(F)F)c3)c2)c1`, the growth is 22.6% (inactive).

Turning to `COc1ccc(-c2cc(-c3cc(OC)ccc3OC)nc(SCC(=O)c3ccccc3)c2C#N)cc1`, the growth was 93.1% (inactive).

Turning to `Cc1ccc(Cl)c(NS(=O)(=O)c2ccc(-c3cnc(C4CC4)o3)cc2)c1`, the growth is 19.5% (inactive).

Take `COc1cccc(-c2nn(-c3ccccc3)cc2-c2ccnc(NCCNC(=O)c3ccccc3)c2)c1`: the growth is 46.6% (inactive).

Regarding `Cc1cc(N2CCCC2)nc(NCc2cc(Nc3ccnc4cc(Cl)ccc34)ccc2F)n1`, the growth is -33.7% (active).

As to `COc1cccc(-c2nn(-c3ccccc3)cc2-c2ccnc(NCCNC(=O)Nc3ccccc3)c2)c1`, the growth was 34.8% (inactive).

`CC(C)CCC[C@@H](C)[C@H]1CC[C@H]2[C@@H](Nc3ccc(O)cc3)CCC[C@]12C`: the growth was 71.4% (inactive).

Regarding `COc1cc(-c2nn(-c3ccccc3)cc2-c2ccnc(NCCNS(=O)(=O)c3ccc(Cl)cc3)n2)ccc1Cl`, the growth is 31.7% (inactive).

Regarding `CCCCn1c(=O)c2c(nc3n2CCCN3CCc2ccc(OCC(=O)NCCN(CC)CC)cc2)n(CCCC)c1=O`, the growth was 60.7% (inactive).

For `COC(=O)CCC1=C(C)C2=NC1=CC1=NC(=CC3=NC(=Cc4[nH]c(/c(=C(/C)O)c4C)=C2)C(C(C)=O)=C3C)C(C)=C1CCC(=O)OC`, the growth is 103% (inactive).

As for `N[C@@H](CCCCNCC(=O)O)C(=O)O`, the growth is 101% (inactive).

Take `O=C(c1ccc(Nc2nccc(NCCCCNc3ccnc4cc(Cl)ccc34)n2)cc1)N1CCCCC1`: the growth was 89% (inactive).

For the compound `Cc1ccc(NCCN(C)C)c2c(=O)c3ccccc3sc12`, the growth was 38.6% (inactive).

As for `Cc1cc(NCCCCNc2ccnc3cc(Cl)ccc23)nc(Nc2ccc(C(=O)N3CCCC3)cc2)n1`, the growth was 94.8% (inactive).

Regarding `CC(C)(C)n1cc(-c2ccnc(NCCCNS(=O)(=O)c3ccccc3)c2)c(-c2ccccc2)n1`, the growth was 74.6% (inactive).

As to `Fc1ccc(CNc2c3ccccc3nc3ccccc23)cc1F`, the growth was 27.6% (inactive).

Turning to `c1c[nH]c(CNC2CCCCC2)c1`, the growth was 99.1% (inactive).

For `COc1cccc(-c2nn(-c3ccccc3)cc2-c2ccnc(NCCNC(=O)Nc3cccc(C(F)(F)F)c3)c2)c1`, the growth is 27.2% (inactive).

Consider `O=C(NCCCNc1cc(-c2cn(-c3ccccc3)nc2-c2cccc(O)c2)ccn1)c1ccc(F)cc1`, for which the growth was 19% (inactive).

On to `Cc1cc(NCc2cc(Nc3ccnc4cc(Cl)ccc34)ccc2F)nc(Cl)n1`, for which the growth is 35.7% (inactive).

Consider `NC(=O)c1ccc[n+](Cc2ccc(Cl)cc2Cl)c1`, for which the growth is 111% (inactive).

As for `Cc1cc(Cl)nc(NCc2cc(Nc3ccnc4cc(Cl)ccc34)ccc2F)n1`, the growth was 50.3% (inactive).

With `COc1ccc(-c2ccc3c(c2)sc2nc(-c4ccc(F)cc4)cn23)cc1`, the growth is 85.5% (inactive).

For `O=C(NCCCNc1cc(-c2cn(-c3ccccc3)nc2-c2cccc(O)c2)ccn1)c1ccccc1`, the growth is 25.8% (inactive).

On to `FC(F)(F)c1cc(Nc2ccc3cc(OCCCN4CCOCC4)ccc3n2)ccc1Cl`, for which the growth was 44.9% (inactive).
